The campaign covered roughly 86,000 compounds. About 1,400 (1.6%) were called active. The list comes from a sample in which actives are over-represented; it also holds similar structures and randomly drawn compounds. Values without a mark were called inactive. Rule as the data show it: active = inhibition above about 50%; inactive = the rest.
target: Estrogen receptor (Homo sapiens) (UniProt P03372); experiment: ERα–SRC-1 coactivator interaction inhibitors, primary screen, biochemical, TR-FRET, ERα LBD, estradiol-bound (AID 629); conditions: TR-FRET ER-alpha LBD / SRC-1 peptide, at 25.6 µM, stronger effect = higher value;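 also: 0% = receptor plus peptide control and 100% = peptide only without receptor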
Sequence (P03372 whole entry, looked up, the tested form may be a part): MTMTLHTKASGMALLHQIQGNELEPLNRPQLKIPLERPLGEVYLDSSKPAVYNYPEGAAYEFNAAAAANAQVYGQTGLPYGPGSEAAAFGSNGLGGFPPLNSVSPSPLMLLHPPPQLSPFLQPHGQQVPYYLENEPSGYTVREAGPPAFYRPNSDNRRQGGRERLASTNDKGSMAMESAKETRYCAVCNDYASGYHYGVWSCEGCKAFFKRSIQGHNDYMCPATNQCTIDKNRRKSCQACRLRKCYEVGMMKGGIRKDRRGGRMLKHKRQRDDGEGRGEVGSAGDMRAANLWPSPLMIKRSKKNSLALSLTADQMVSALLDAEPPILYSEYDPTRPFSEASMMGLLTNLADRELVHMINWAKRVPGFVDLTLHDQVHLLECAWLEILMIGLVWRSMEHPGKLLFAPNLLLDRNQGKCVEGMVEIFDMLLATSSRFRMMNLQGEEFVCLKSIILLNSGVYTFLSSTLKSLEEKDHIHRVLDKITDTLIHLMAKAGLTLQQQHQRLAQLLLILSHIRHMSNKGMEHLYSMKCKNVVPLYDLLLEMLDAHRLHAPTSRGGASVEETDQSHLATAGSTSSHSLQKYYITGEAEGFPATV

Structure (SMILES) | inhibition
CCNCc1cc2cc(C)ccc2[nH]c1=O | 5.96%
N#CCSc1nc2ccccc2c(=O)n1-c1ccccc1 | 1.7%
CCCCCCc1cc2cc(-c3nnc(-c4cccc(OC)c4)o3)c(=O)oc2cc1O | -2.99%
COc1ccc(C(=O)Cc2cnn(-c3ccccc3)c2)c(O)c1 | -7.1%
CCOc1ccc2c(c1)C(c1ccc(C)cc1)=NNC(c1ccc(C)cc1)=N2 | -14.6%
O=C(CSc1nnnn1-c1ccccc1)NCc1ccco1 | 33.1%
O=c1c2ccccc2nnn1CSc1nnnn1-c1ccccc1 | -0.34%
COc1ccc2[nH]c(=O)c(-c3noc(-c4ccc(F)cc4)n3)cc2c1 | 72.5% [fluorescence artefact?] (active)
O=C(Cc1ccccc1)Nc1c(C(=O)N2CCCCCC2)cnn1-c1ccccc1 | -5.17%
CC1CCCCC1NC(=O)C1CCCN1S(=O)(=O)c1cccc2nsnc12 (stereo unspecified) | 11.2%
Cn1c(=NC(=O)CSCC(=O)N2CCOCC2)sc2ccccc21 | -10.2%
COc1ccc(C(=O)N2CC3(C)CC2CC(C)(C)C3)cc1OC (stereo unspecified) | -3.82%
COc1ccc(-c2nn3c(-c4ccccc4)nnc3s2)cc1OC | 3.83%
CCOc1ccccc1C(=O)NC1CC2CCCC(C1)N2Cc1ccccc1 (stereo unspecified) | 1.91%
Cc1cc(C)c(NC(=O)CN2CCOCCOCCOCCOCC2)c(C)c1 | 3.92%
Cc1ccc(-n2c(SCC(=O)Nc3ccc4c(c3)OCO4)nnc2-c2ccoc2C)cc1 | -0.65%
CCN1C(=O)/C(=C2/Sc3ccc(OC)cc3N2C)SC1=Nc1ccc(C)cc1 | 18.8%
CCOc1cccc(-c2nn3c(-c4ccccn4)nnc3s2)c1 | 2.04%
CCOC(=O)Cc1csc(NC(=O)CSc2nnc(-c3cccnc3)n2Cc2ccco2)n1 | -5.63%
Cc1ccccc1NC(=O)c1ccccc1 | -4.17%
CCCC1(C(=O)OCC)NC(c2ccc(N(C)C)cc2)C2C(=O)N(c3ccc4c(c3)OCCO4)C(=O)C21 (stereo unspecified) | -19%

Structure (SMILES) | inhibition
O=C(/C=C/NNC(=O)c1cccc(Br)c1)c1ccccc1 | -3.8%
c1ccc(-c2cc(-c3nnc4sc(-c5ccccn5)nn34)[nH]n2)cc1 | 54.2% [fluorescence artefact?] (active)
COCCCn1c2nc3ccccc3nc2c2c(=O)n(Cc3ccc(Cl)cc3)c(C)nc21 | 22.2%
CC(C)(C)c1ccc(C(=O)NCC(=O)OCN2C(=O)c3ccccc3C2=O)cc1 | 0.65%
COc1cc(OC)c(C(=O)Nc2ccc(N(C)C)cc2)cc1OC | 63.9% [fluorescence artefact?] (active)
CCCCCN1CC(O)=C(c2nc(-c3ccc(Cl)cc3)cs2)C1=N | 65.8% [fluorescence artefact?] (active)
O=C(CSc1nnc(-c2cccnc2)n1CCc1ccccc1)NCc1ccccc1 | -17.8%
CNC(=O)c1c(NC(NC(=O)c2ccco2)C(=O)c2ccc(Cl)cc2)sc2c1CCCC2 (stereo unspecified) | -3.84%
CCOC(=O)c1[nH]c2ccc(OC)cc2c1NC(=O)CCN1CCN(Cc2ccccc2)CC1 | 0.69%
CC(C)(C)c1ccc(OC2=CS(=O)(=O)c3ccccc32)cc1 | -1.62%
CN1CCc2c(sc3c2c(NCc2ccco2)nc2nnnn23)C1 | 84.9% [fluorescence artefact?] (active)
COCCNS(=O)(=O)c1cc(Br)ccc1OC | 3.01%
CCN(CC)C(=O)CSc1nc2ccccc2o1 | -2.4%
CC(C)n1c(-c2cccs2)nc2ccccc21 | -8.49%
CCC(C)n1[nH]c(=O)cc1N (stereo unspecified) | 60.4% (active)
O=C(Nc1ccc2nc3n(c(=O)c2c1)CCCCC3)c1ccccc1Cl | 1.87%
Cc1ccc2c(c1)sc1ncc(NC(=O)c3ccccc3)c(=O)n12 | 53.5% [fluorescence artefact?] (active)
Cc1ccc(Nc2nc(CSc3nnnn3-c3ccccc3)cc(=O)[nH]2)cc1 | 66.8% [fluorescence artefact?] (active)
CC(=O)Nc1ccc(S(=O)(=O)Nc2cccc(NC(=O)C(C)(C)C)c2)cc1 | -5.55%
CN(c1ccc(C(=O)NCc2ccccn2)cc1)S(C)(=O)=O | -0.26%

Reference: PubChem BioAssay AID629 (Emory University Molecular Libraries Screening Center, 2007)
